This passage reports Potency and activity change, negative = cytotoxicity results from PubChem BioAssay (NCATS).

Records with an inconclusive call do not appear. Where a call stands in place of a potency, no number is given. Values without a mark were called inactive. Active and inactive are the calls of the source. The call rests on the fitted dose curve. Peptide text beside a SMILES is read from it.
Potency means the concentration at half of the fitted maximal effect.

A short description of the experiment: Cytotoxicity counterscreen for inhibitors of SARS-CoV-2 cell entry (AID 1645845). Further: nearly all actives have a fitted effect of over 50% in size. Particulars: cell viability (SARS-CoV-2 entry assay cells); series mostly up to 57.1 µM. In outline: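 Expi293F/hACE2 cells seeded overnight; cpd pin-transferred in DMSO, 1 h preincubation, + media, 48 h 37 C 5% CO2; ATPLite 1step luminescence; normalized to cells and no cells.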
For the compound `COc1ccc2c(c1)C(c1ccc(F)cc1)=C(CN1CCCC1)CO2`, the Potency result is “inactive”.

Consider `CC[C@@H](Oc1cccc(CN(CCCOc2ccc(OC)cc2)c2nc3ccccc3o2)c1)C(=O)O`, for which the Potency result is “inactive”.

As to `CN[C@@H](C)C(=O)N[C@H](C(=O)N1CCC[C@H]1C(=O)Nc1snnc1-c1ccccc1)C1CCCCC1`, the Potency entry was “inactive”.

For the compound `CCCC1(CCC)CCC2(CCN(CCCN(CC)CC)C2)CC1`, the Potency is 7.08 µM (active).

In the case of `Nc1nc(OCc2cc(Br)cs2)c2[nH]cnc2n1`, the Potency result is “inactive”.

Regarding `CN(C)CCNC(=O)COc1c2cccc1Cc1cccc(c1OCC(=O)NCCN(C)C)Cc1cccc(c1OCC(=O)NCCN(C)C)Cc1cccc(c1OCC(=O)NCCN(C)C)C2`, the activity change, negative = cytotoxicity was -11.8% [at 11.3 µM].

For `COC(=O)/C=C/C(=O)OC`, the Potency entry was “inactive”.

Take `C=CC(=O)Nc1cccc(Nc2nc(Nc3ccc(N4CCN(C(C)=O)CC4)cc3OC)ncc2C(F)(F)F)c1`: the Potency is 31.6 µM (active).

Take `CC[C@H]1OC(=O)[C@H](C)[C@@H](O[C@H]2C[C@@](C)(OC)[C@@H](O)[C@H](C)O2)[C@H](C)[C@@H](O[C@@H]2O[C@H](C)C[C@H](N(C)C)[C@H]2O)[C@](C)(O)C[C@@H](C)C(=O)[C@H](C)[C@@H](O)[C@]1(C)O`: the Potency entry is “inactive”.

As for `Cc1sc2c(c1C)C(c1ccc(Cl)cc1)=N[C@@H](CC(=O)Nc1ccc(OCCOCCOCCOCCNc3cccc4c3C(=O)N(C3CCC(=O)NC3=O)C4=O)cc1)c1nnc(C)n1-2` (stereo not given in full), the Potency result is “inactive”.

Consider `C/C=C/C/C=C/CCC(=O)[C@H]1O[C@H]1C(N)=O`, for which the Potency entry is “inactive”.

Consider `CCO[C@@H]1OC(=O)C[C@@H]1NC(=O)[C@@H]1CCCN2C(=O)CC[C@H](NC(=O)c3nccc4ccccc34)C(=O)N12`, for which the Potency result was “inactive”.

For the compound `CCN1CCN(Cc2ccc(NC(=O)c3ccc(C)c(NC(=O)c4cncc(-c5cccs5)c4)c3)cc2C(F)(F)F)CC1`, the Potency is 31.6 µM (active).

For the compound `CCCCC[C@H](O)/C=C/[C@H]1[C@H](O)CC(=O)[C@@H]1CCCCCCC(=O)O`, the Potency result was “inactive”.

As to `COCC(=O)NC/C=C/c1ccc2ncnc(Nc3ccc(Oc4ccc(C)nc4)c(C)c3)c2c1`, the Potency result is “inactive”.

Regarding `C[C@H](NC(=O)c1c(N)nn2cccnc12)c1cc2cccc(C#Cc3cnn(C)c3)c2c(=O)n1-c1ccccc1`, the Potency entry was “inactive”.

`O=c1ccn([C@@H]2O[C@H](CO)[C@@H](O)[C@H]2O)c(=O)[nH]1`: the Potency entry is “inactive”.

In the case of `O=C(Nc1cnccc1Cl)N1CCN(Cc2ccc3c(c2)OC(F)(F)O3)CC1`, the Potency entry is “inactive”.

Regarding `CC1(C)[C@@H](O)CC[C@]2(C)[C@H]3C(=O)C=C4[C@@H]5C[C@@](C)(C(=O)O)CC[C@]5(C)CC[C@@]4(C)[C@]3(C)CC[C@@H]12`, the Potency result was “inactive”.

On to `Cc1cc(C(=O)Nc2cc(Oc3ccc4nc(NC(=O)C5CC5)cn4n3)ccc2C)n(C)n1`, for which the Potency result is “inactive”.

For `C=CC(=O)N1CCC[C@H](n2c(=O)n(-c3ccc(Oc4ccccc4)cc3)c3c(N)ncnc32)C1`, the Potency entry was “inactive”.

As for `O=C1OC(COc2ccccc2[N+](=O)[O-])CC1Cc1ccccc1` (stereo not given), the Potency result was “inactive”.

In the case of `NC[C@H]1O[C@H](O[C@H]2[C@H](O)[C@@H](O[C@H]3O[C@H](CO)[C@@H](O)[C@H](N)[C@H]3O)[C@H](N)C[C@@H]2N)[C@H](N)C[C@@H]1O`, the Potency entry was “inactive”.

For the compound `Cc1c(Cl)cccc1S(=O)(=O)Nc1nc(CCN2CCOCC2=O)cs1`, the Potency entry is “inactive”.

On to `Cc1noc(C)c1-c1ccc(-c2cc(C(N)=O)c(NC(N)=O)s2)c(O[C@H]2CCNC2)c1`, for which the Potency entry was “inactive”.

Turning to `CC[C@H]1OC(=O)[C@H](C)C(=O)[C@H](C)[C@@H](O[C@H]2O[C@H](C)C[C@H](N(C)C)[C@H]2O)[C@](C)(OC)C[C@@H](C)C(=O)[C@H](C)[C@H]2N(CCCCn3cnc(-c4cccnc4)c3)C(=O)O[C@]12C`, the Potency entry is “inactive”.

Regarding `O=c1oc2c(C3OCCCO3)c(O)ccc2c2c1CNCC2`, the Potency entry was “inactive”.

As for `CC(C)c1c(-c2ccccc2)nc2c(C#N)c[nH]n2c1=O`, the Potency result is “inactive”.

On to `O=C(O)c1ccccc1-c1ccc(/C=c2\sc3nc4cc(Br)cnc4n3c2=O)o1`, for which the Potency entry was “inactive”.

Turning to `C=C1C(=O)O[C@@H]2[C@H]3C(C)=CC[C@@]34O[C@@]4(C)CC[C@@H]12`, the Potency entry was “inactive”.

In the case of `CNC(=O)c1cc(Oc2ccc3nc(N[C@@H]4CCCC[C@H]4O)sc3c2)ccn1`, the Potency result was “inactive”.

For the compound `CCCNC(=O)c1cn2ncnc(Nc3cc(C(=O)NC4CC4)ccc3C)c2c1C`, the Potency entry was “inactive”.

For the compound `CCOC(=O)c1ccnc(CNCC(=O)N(CC)CCN(C)C)c1`, the Potency entry is “inactive”.

For the compound `C[C@H](Nc1ncnc2nc[nH]c12)c1cc2cccc(Cl)c2c(=O)n1-c1ccccc1`, the Potency entry was “inactive”.

As to `CC[C@H](Nc1ncnc2nc[nH]c12)c1oc2ccccc2c(=O)c1-c1cccc(F)c1`, the Potency entry is “inactive”.

Regarding `CC[C@@H]1[C@H](F)C(=O)N[C@@H]1COc1nccc2cc(C(N)=O)c(OC)cc12`, the Potency result was “inactive”.

For the compound `CC(=O)O/N=C1/C(c2c(O)[nH]c3cc(Br)ccc23)=Nc2ccccc21`, the Potency result was “inactive”.

Regarding `CC(=O)N1CCC[C@H]1C(=O)N[C@@H](Cc1cnc[nH]1)C(=O)N[C@@H](CO)C(=O)N[C@@H](CS)C(=O)N[C@@H](CC(N)=O)C(N)=O` (Ac-PHSCN-NH2), the Potency result was “inactive”.

As for `O=C(O)CC(C(=O)O)n1c(O)c(C2=c3cc(Br)ccc3=NC2=O)sc1=S` (stereo not given), the Potency entry was “inactive”.

Regarding `CC(C)(NS(=O)(=O)c1ccc2c(Cl)cnc(N=C(N)N)c2c1)C(=O)O`, the Potency result is “inactive”.
